# Bioassay records: PubChem, National Center for Advancing Translational Sciences (NCATS)
# Sampled rows, rich in hits. Any-hit rate of the full collection: about 4%.
# TRHR agonist = qHTS for Small Molecule Agonists and Allosteric Enhancers of Human TRH Receptor: Primary Screen for Agonists | Thyrotropin-releasing hormone receptor (Homo sapiens), P34981 | TRHR cells, calcium flux fluo-8, FDSS agonist mode | activation, % at 2 µM | actives 0.18% (n = 360,000)
#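 Steps: seed TRHR cells overnight; add fluo-8 no-wash Ca dye, RT 30 min–1.5 h; record 10 s baseline; pin-transfer compounds; monitor fluorescence 1 cycle/s for the agonist window. Calcium increases flag candidate agonists.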
# D1 agonist = Allosteric Agonists of the Human D1 Dopamine Receptor: qHTS | D(1A) dopamine receptor (Homo sapiens), P21728 | HEK293 T-REx D1 cells, calcium flux, agonist mode | activation, % at 2 µM | actives 1% (n = 360,000)
# Target sequence (P21728 whole entry, looked up): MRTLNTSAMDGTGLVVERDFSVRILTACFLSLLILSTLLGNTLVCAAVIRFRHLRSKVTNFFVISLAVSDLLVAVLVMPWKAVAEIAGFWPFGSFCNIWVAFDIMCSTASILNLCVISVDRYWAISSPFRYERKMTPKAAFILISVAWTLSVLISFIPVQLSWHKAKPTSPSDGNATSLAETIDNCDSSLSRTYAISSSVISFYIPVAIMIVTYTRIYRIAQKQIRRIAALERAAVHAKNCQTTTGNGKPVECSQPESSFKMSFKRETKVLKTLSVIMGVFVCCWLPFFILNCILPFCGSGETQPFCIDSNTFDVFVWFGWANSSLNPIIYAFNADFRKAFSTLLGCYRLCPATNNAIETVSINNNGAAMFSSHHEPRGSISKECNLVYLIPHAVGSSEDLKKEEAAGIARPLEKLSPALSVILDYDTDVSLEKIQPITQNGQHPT
#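 Inducible HEK293 T-REx D1 cells, force-coupled to calcium signalling, were plated at 4000 cells/well with tetracycline and held overnight at 30 C. After no-wash calcium dye loading, compound-evoked calcium rise over 180 s flagged agonists.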
# GRP78 ERSR act = qHTS for Inducers of the Endoplasmic Reticulum Stress Response (ERSR) in Human Glioma: qHTS; U87-MG GRP78 promoter luciferase reporter, 16 h; Potency, µM, most hits filed as activators; actives 0.02% (n = 420,000); AID 602332, 2012; active = well fitted activation curve with a large enough effect; also: series mostly up to about 76 µM; nearly all actives have a fitted effect of over 35% in size
#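 ERSR induction read as luciferase luminescence (Bright-Glo, 10 min at room temperature) in stably transfected human U87-MG glioma cells exposed to compounds for 16 h, using GRP78 as sensor.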
# D1 PAM = Potentiators of Human D1 Dopamine Receptor: qHTS; D(1A) dopamine receptor (Homo sapiens), P21728; HEK293 TREx D1 cells, calcium flux, dopamine EC20 potentiation; potentiation, % at 10 µM; actives 0.036% (n = 360,000); in the data active = potentiation above about 30%
# TRHR PAM = qHTS for Small Molecule Agonists and Allosteric Enhancers of Human TRH Receptor: Primary Screen for Enhancers; AID 493056, 2011; TRHR cells, fluo-8 calcium fluorescence, EC20 TRH enhancement; actives 0.66% (n = 360,000); enhancement, % at 2 µM; Thyrotropin-releasing hormone receptor (Homo sapiens), P34981; in the data active = enhancement above about 30%
#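 TRHR-expressing cells loaded with fluo-8 calcium dye were read kinetically (ex 480/em 530) during compound addition, then stimulated with an EC20 of TRH (10 nM final). Enhancement of the Gq-mediated intracellular calcium response was scored.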
# D1 antag = Antagonist of Human D 1 Dopamine Receptor: qHTS; D(1A) dopamine receptor (Homo sapiens), P21728; HEK293 TREx D1 cells, calcium flux, dopamine EC80; stronger effect = lower value; actives 3.2% (n = 360,000); AID 504652, 2011; activity change, negative = inhibition, % at 10 µM; in the data active = activity change below about -30%
#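 Cells carrying a force-coupled, tetracycline-inducible human D1 receptor report calcium flux. Each well gets a 10 s baseline, compound with 180 s monitoring, then an EC80 dopamine stimulus with a second 180 s kinetic read.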
# A number is an active result; 0 = inactive; - = no result given; ! = not confirmed by another sample. Rule as the data show it, unless noted: active = activation above about 30%; inactive = the rest.
SMILES,TRHR agonist,D1 agonist,GRP78 ERSR act,D1 PAM,TRHR PAM,D1 antag
CCN(CC)C(=O)c1nn(-c2ccc(OC)cc2)c(=O)c2c(N)scc12,0,0,-,0,0,0
O=C(Nc1ccc(N=Nc2ccccc2)cc1)c1ccc(Cl)cc1Cl,0,0,0,0,0,-38.0
Cc1c(-c2ccccc2)n(-c2ccccc2O)c2nc3c(c(=O)n(C)c(=O)n3C)n12,0,0,0,0,0,0
Cn1cc(C(=O)C(=O)N2CCCc3ccccc32)c2ccccc21,0,0,0,0,0,0
CCCc1sc(N)nc1-c1ccc(C)cc1,0,0,0,0,0,-60
COc1ccc(CNC(=O)c2ccc(C(C)(C)C)cc2)cc1,0,0,0,0,0,0
COc1cccc(N2CCN(C(=O)c3cc4cc5cc(C)ccc5nc4s3)CC2)c1,0,0,0,0,0,0
CC(C)CN1CN(Cc2ccccc2)CNC1=S,0,0,0,0,0,-31.1
CCn1c(SCC(=O)N(C)C2CCS(=O)(=O)C2)nnc1-c1ccccc1 (stereo unspecified),0,0,0,0,0,-64.5
CCNS(=O)(=O)c1ccc(NC(=O)Nc2cc(C)ccc2OC)cc1,0,0,0,0,0,-37
O=C(C[n+]1ccccc1Cl)c1cccc([N+](=O)[O-])c1,-,-,0,-,-,-
OCCNc1nc(Nc2ccccc2)nc2ccccc12,0,0,32µM,0,0,0
CN1CCCC(CNC(=O)c2cnn(-c3ncc4c(n3)-c3ccccc3CC4)c2C2CC2)C1 (stereo unspecified),-,-,0,-,-,-
CCCn1c(=O)n(CC(=O)NCC2CCCO2)c(=O)c2c3c(sc21)COC(C)(C)C3 (stereo unspecified),0,0,0,0,0,0
COc1ccc(NC(=O)c2ccc3c(c2)CCN3S(=O)(=O)c2ccccc2)cc1,0,0,0,0,0,-51!
COc1ccc(NC(=O)CCc2c(C)nc3cc(-c4cccc(F)c4)nn3c2C)cc1Cl,0,0,0,0,40.5,0
CCCc1cc(-c2[nH]ncc2-c2ccc3c(c2)OCCCO3)c(O)cc1OC,0,36.6,-,0,0,0
Cc1cccc(N2CCN(S(=O)(=O)c3ccc4c(c3)CC(=O)N4C)CC2)c1C,0,0,0,0,0,-30!
Cc1ccc(NC(=O)Cn2ccc(=O)[nH]c2=O)cc1,0,0,0,0,0,0
COc1ccccc1CNS(=O)(=O)c1ccc2c(c1)CC(C)N2C(=O)C1CCC1 (stereo unspecified),0,0,0,0,0,-32!
N/C(=N\OC(=O)Cc1cccs1)c1ccccc1,0,0,0,0,0,-38.2
Cc1cccc(-n2nc(C(=O)Nc3ccccc3)n3c(=O)cc(-c4ccccc4)nc23)c1,0,0,0,0,0,0
O=C1C2=CC[C@H]3C(=O)N(Cc4ccc5c(c4)OCO5)C(=O)[C@@H]3[C@@H]2[C@H](O)[C@@H]2O[C@H]12,-,-,0,-,-,-
Cc1cnc(-n2ncc(C(=O)NCCN3CCOCC3)c2C2CC2)nc1-c1cccs1,-,-,0,-,-,-
CC(C)CNC(=S)N1CCC(Cc2ccccc2)CC1,0,0,0,0,0,-36
SMILES,TRHR agonist,D1 agonist,GRP78 ERSR act,D1 PAM,TRHR PAM,D1 antag
NNC(=O)CCC(=O)Nc1ccccc1,0,0,0,0,0,-33
Cc1ccc(S(=O)(=O)CC(=O)Nc2ncc([N+](=O)[O-])s2)cc1,0,0,0,0,0,0
Cc1ccc(C(=O)/C=C/N(C)C)o1,0,0,0,0,0,0
CC(=O)Nc1ccc(-c2ccnc3c2CC(C(=O)Nc2cccc(OC(F)(F)F)c2)O3)cc1 (stereo unspecified),-,-,0,-,-,-
CC1=CC(C)(C)NC(=S)N1c1ccc(C)c(C)c1,0,60,0,0,0,-31
O=C(COC(=O)c1ccccc1C(=O)c1ccc(Cl)c([N+](=O)[O-])c1)NC1CC1,0,0,0,0,0,-41
CCN1C(c2ccc(F)cc2)=CS/C1=C(\C#N)c1nnc2n1-c1ccccc1SC2,0,0,0,0,0,-35
COc1ccccc1CNC(=O)C1CCN(Cc2nc(-c3ccc(OC)c(OC)c3)oc2C)CC1,0,0,0,0,0,0
O=C(CCN1C(=O)C2C3C=CC(C3)C2C1=O)Nc1nccs1 (stereo unspecified),0,0,0,0,0,-64
CSCC[C@H](NC(=O)[C@H](CC(C)C)NC(=O)CNC(=O)[C@H](Cc1ccc(O)cc1)NC(=O)[C@H](Cc1ccccc1)NC(=O)[C@H](CCCCN)NC(=O)[C@H](CC(N)=O)NC(=O)[C@@H]1CCCN1C(=O)[C@H](CC(=O)O)NC(=O)[C@H](C)NC(=O)[C@@H]1CCC(=O)N1)C(N)=O,-,-,0,-,-,-
Cc1cccc(C)c1-n1ncc(C(=O)O)c1C1CCN(C(=O)OC(C)(C)C)CC1,0,0,0,0,0,0
CCCn1ccc2c(OCC(=O)Nc3ccccc3OCC)cccc2c1=O,0,0,0,0,0,-
COC(=O)C1CCCCN1Cc1ccc2c(c1)CN(Cc1cn[nH]c1-c1ccc(F)cc1)CCO2 (stereo unspecified),-,-,0,-,-,-
CCOc1cc(/C=C2\N=C(SC(C)C(N)=O)N(c3ccc(OC(F)F)cc3)C2=O)ccc1O (stereo unspecified),32.0,47.1,0,0,0,0
COc1ccccc1N1CCN(C(=O)C(=O)c2c[nH]c3ccccc23)CC1,0,0,0,0,0,-30
CC(=O)N1c2ccc(S(=O)(=O)NCC3CCC(C(=O)NCc4ccco4)CC3)cc2CC1C (stereo unspecified),0,0,0,0,0,0
S=C(Nc1cccnc1)NC1CC2CCC1C2 (stereo unspecified),0,0,0,0,0,-34
NS(=O)(=O)c1ccc(Nc2nc(-c3cccc([N+](=O)[O-])c3)cs2)cc1,0,0,0,0,0,-31
S=C(Nc1ccc(Cl)c(Cl)c1)NC1CCCCC1,0,0,0,0,0,-40.8
CCOc1ccc(CC(=O)Nc2nccs2)cc1,0,0,0,0,0,0
Cc1ccc(NC(=S)NC2CC3CCCC(C2)N3Cc2ccco2)cc1 (stereo unspecified),0,41,0,0,0,-65
CC(C)[C@H](NS(=O)(=O)c1cccc(C(F)(F)F)c1)C(=O)OCC(N)=O,0,0,0,0,39,0
Cc1ccc(CN2C(=O)[C@H]3Cc4c([nH]c5ccccc45)C(C)(C)N3C2=O)cc1,-,-,0,-,-,-
CC(=O)c1cccc(NC(=O)COc2ccccc2C(=O)Nc2ccccc2)c1,-,-,0,-,-,-
Cc1cc(-c2ccc(C)c(S(=O)(=O)NCCc3ccccc3)c2)on1,0,0,0,0,0,0
O=C(c1cccc(C(F)(F)F)c1)N1CCCCCC1,0,0,0,0,0,-56.3
CC(=O)Nc1ccc(OS(=O)(=O)O)cc1,-,-,0,-,-,-
O=C(/C=C/c1c(F)cccc1Cl)NCc1ccc2c(c1)OCO2,0,0,0,0,0,0
CCOC(=O)c1c(C)[nH]c(C(=O)OCc2ccccc2F)c1C,0,31,0,0,0,0
